High-throughput results deposited in PubChem BioAssay by National Center for Advancing Translational Sciences (NCATS).
Rows were chosen to be rich in hits. Some 1.1% of all compounds tested hit in one or more screens of this group.
gsp ag: gsp mutant agonism; AID 624287; 340,000 compounds, 0.13% hits; gsp mutant cells, cAMP HTRF, 30 min; Potency, µM (highest dose often 76.9 µM), hits mostly activators; active = well fitted activation curve with a large enough effect; inconclusive = small, poorly fitted or top-dose-only effect, or another doubt; inactive = no such curve, though single readings can be large or run the other way; cell line not stated here;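 also: phosphodiesterase inhibitor Ro 20-1724 added with compounds to block cAMP breakdown; nearly all actives have a fitted effect of over 60% in size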
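Cells in DMEM/10% FBS with G418 were pretreated with compounds in DMSO plus […] (300 uM stock) for 30 min at 37C. cAMP was measured by HTRF (cAMP-d2 plus anti-cAMP antibody-K) after 30 min at room temperature.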
gsp antag: gsp mutant antagonism; gsp-mutant cells, cAMP HTRF, 30 min; Potency, µM (top dose mostly 76.9 µM), most hits filed as inhibitors; 340,000 compounds, 0.4% hits; calls by dose curve; cell line not stated here;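 also: intracellular cAMP measured with PDE inhibitor Ro 20-1724 present during compound exposure; nearly all actives have a fitted effect of over 65% in size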
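HTRF cAMP measurement after 30 min RT detection following 30 min, 37C compound treatment alongside […] (added as 300 uM solution) in G418-selected cells seeded at 2000/well and grown 16–24 h.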
RXFP1 antag: RXFP1 (human) relaxin receptor antagonism; Q9HBX9; HEK293-RXFP1, relaxin-stimulated cAMP HTRF, 30 min; stronger effect = lower value; 350,000 compounds, 0.59% hits; AID 1259400; activity change, negative = inhibition, % at 57.5 µM;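 active = activity change of -60% or lower, but not beyond a set lower limit; inconclusive = change between -60% and -40%, or beyond the set limit; inactive = change above -40%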
Tb PFK inh: inhibitors of T. brucei phosphofructokinase; O15648; T. brucei PFK, ADP-Glo luminescence; Potency, µM (highest dose often 57.5 µM), hits mostly inhibitors; 330,000 compounds, 0.17% hits; also: nearly all actives have a fitted effect of over 60% in size
Target sequence (O15648 whole entry, looked up): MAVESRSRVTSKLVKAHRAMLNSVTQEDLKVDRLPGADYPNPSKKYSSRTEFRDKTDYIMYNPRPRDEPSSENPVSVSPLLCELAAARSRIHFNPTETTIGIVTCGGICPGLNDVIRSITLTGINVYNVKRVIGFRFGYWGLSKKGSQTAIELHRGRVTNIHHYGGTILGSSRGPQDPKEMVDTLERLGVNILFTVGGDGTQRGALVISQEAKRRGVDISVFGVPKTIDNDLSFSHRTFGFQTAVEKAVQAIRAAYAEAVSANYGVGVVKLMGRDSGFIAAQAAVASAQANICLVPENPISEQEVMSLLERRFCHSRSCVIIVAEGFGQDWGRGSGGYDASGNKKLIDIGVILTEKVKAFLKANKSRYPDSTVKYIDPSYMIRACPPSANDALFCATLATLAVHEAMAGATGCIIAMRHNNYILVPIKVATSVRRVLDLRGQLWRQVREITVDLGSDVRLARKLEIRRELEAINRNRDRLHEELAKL
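Compounds were pin-transferred as a titration series up to 57 uM into substrate buffer (0.5 mM F6P, 0.1 mM ATP, pH 8.0), then 1.25 nM PFK was added and reactions ran 45 min before ADP-Glo detection.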
RXFP1 ag: activates the human relaxin receptor RXFP1 | HEK293T-RXFP1 cAMP TR-FRET, 30 min; response scale: percent of porcine relaxin response, buffer zero | Potency, µM (titrated, usually from 57.5 µM), most hits filed as activators | 370,000 compounds, 0.3% hits; also: nearly all actives have a fitted effect of over 60% in size
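cAMP rise read by TR-FRET after 30 min, 37C compound exposure (up to 58 uM) in RXFP1-transfected HEK293 cells with Ro 20174 present. EC50 from Hill-equation fits, with 29 nM porcine relaxin as 100% and buffer as basal.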
p53 reactivator: re-activators of mutant p53; H1299 p53-A138V BP100-luciferase reporter, luminescence, 24 h; Potency, µM (highest dose often 92.2 µM), usual class: activators; 320,000 compounds, 0.063% hits; AID 504706; also: nearly all actives have a fitted effect of over 45% in size
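H1299 (p53-null), stable ts p53-A138V + BP100-Luc; 1000 cells/well, Opti-MEM/10% FBS; cpd 4 pt, 1:5; 24 h, 37 deg C, 5% CO2; detection reagent 10 min RT; luminescence.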
A number is an active result; 0 = inactive; ? = inconclusive; - = no result shown; + = active, no number; [ ] = remark or other dose. Unless noted, calls follow the shape of the dose curve; as a rule, active = well fitted curve in the direction sought with a large enough effect; inconclusive = small, poorly fitted or top-dose-only effect, or another doubt; inactive = no such curve, though single readings can be large; an effect the other way counts as inactive or inconclusive.

SMILES | gsp ag | gsp antag | RXFP1 antag | Tb PFK inh | RXFP1 ag | p53 reactivator
CCOC(=O)/C(=C\c1ccc(OC(F)F)cc1)C1=Nn2c(nnc2-c2ccc(Cl)cc2)SC1 | 0 | 0 | 0 | 0 | 0 | 0
O=C(OCC(=O)c1ccc[nH]1)c1ccccc1 | 0 | 0 | 0 | 0 | 0 | 0
OCCNC(=S)NCCc1ccccc1 | 0 | 0 | 0 | 0 | 0 | 0
COc1ccc(OC)c(CN2CCSCC2)c1 | 0[15.4 µM] | 0 | 0 | 0 | 0 | -
O=C(CCS(=O)(=O)c1ccc(Br)cc1)NCc1ccc(F)cc1 | 0 | 0 | 0 | 23.9µM | 0 | 0
O=C(CCS(=O)(=O)c1nc(-c2cccs2)cc(C(F)(F)F)n1)Nc1cc(Br)ccc1O | - | - | -116.4 | - | 0 | -
Nc1nonc1-n1nnc(C(=O)N/N=C/c2cccnc2)c1CSc1ccc(Cl)cc1 | 0 | 35µM | -65 | 0 | 0 | 0
Cc1ccc(CN(Cc2ccco2)C(=O)COc2ccc(Cl)cc2)o1 | - | - | -68.9 | - | 0 | -
CSc1nnc(NC(=O)c2nc(S(=O)(=O)Cc3ccccc3F)ncc2Cl)s1 | 0[15.4 µM] | 35µM | 0 | 0 | 0 | 0
Cc1ccc(S(=O)(=O)NC(=S)c2ccccc2)cc1 | 0[15.4 µM] | 0 | 0 | - | - | -
COC(=O)COc1ccc(NS(=O)(=O)c2cccc([N+](=O)[O-])c2)cc1 | 0[15.4 µM] | ? | -65.8 | 0 | 0 | 0
O=C(COC(=O)CSCC(=O)N1CCCCC1)Nc1ccc(Cl)cc1 | 0 | 0 | 0 | 0 | 0 | 0
CCNC(=S)N1CCN(c2nc(-c3ccc(F)cc3)cs2)CC1 | 0 | 35µM | 0 | 0 | 0 | -
CCOC(=O)c1sc(=S)[nH]c1C | ? | 0 | 0 | - | - | -
COc1cccc(CN2CCCN(S(=O)(=O)c3ccc(Br)cc3)CC2)c1 | 0 | 39.8µM | 0 | 0 | 0 | 0
Cc1ccc(OCc2nnc(NC(=O)c3cccnc3)s2)cc1 | 0 | 7.94µM | 0 | 0 | 0 | 0
Cc1nnc(NC(=O)c2nc(S(=O)(=O)Cc3ccccc3C)ncc2Cl)s1 | 0 | ? | 0 | 0 | 0 | 0
N#Cc1c(N)[nH]c(=S)c(C#N)c1-c1ccccc1 | 20µM | 0 | 0 | 0 | 0 | 0
O=S(=O)(c1ccc(Br)cc1)N1CCCN(Cc2cccc(F)c2)CC1 | 0 | 0 | 0 | 0 | 0 | 0
N#Cc1c(-c2ccccc2)nc(SCC(=O)NC2CCCCC2)[nH]c1=O | ? | 0 | 0 | 0 | 22µM | 0
O=C(NC12CC3CC(CC(C3)C1)C2)c1ccc(Br)o1 | 0 | 0 | -110.2 | 0 | 0 | 0
O=C(O)CCc1nn2c3ccccc3n(CC(=O)c3cccs3)c2nc1=O | ? | 0 | 0 | 0 | 0 | 0
Cc1nc(C)c(CC(=O)N2CCc3c([nH]c4ccccc34)C2c2ccccn2)s1 (stereo unspecified) | 0[15.4 µM] | 0 | -75 | 0 | 0 | 0
CC1=C(C(=O)Nc2ccc(C(=O)N3CCN(c4cccc(Cl)c4)CC3)cc2)SCCO1 | 0 | ? | 0 | 0 | 0 | 0
CCn1c(/C=C/c2cc[n+](C)cc2)nc2ccccc21 | ? | 0 | 0 | 0 | 28.2µM | -
SMILES | gsp ag | gsp antag | RXFP1 antag | Tb PFK inh | RXFP1 ag | p53 reactivator
CCOCCn1ccc2c(OCC(=O)Nc3cc(OC)ccc3OC)cccc2c1=O | 0[15.4 µM] | 15.8µM | 0 | 0 | 0 | 0
O=C(CN1CCCCC1)Nc1c2c(nc3ccccc13)N(c1ccccc1)CC2 | ? | 0 | 0 | 0 | 25.1µM | 0
CCOC(=O)c1ccc(NC(=O)Cn2cc(C(=O)c3ccc(CC)cc3)c(=O)c3ccc(C)nc32)cc1 | - | - | 0 | - | 32µM | -
Cc1cc(Cl)c(S(=O)(=O)NC2CCCC2)cc1OCC(=O)NC1CCCCC1 | 0 | 28µM | 0 | 0 | 0 | 0
CCN(CC)S(=O)(=O)c1cc(NS(=O)(=O)c2cc(Cl)ccc2Cl)ccc1C | 0[15.4 µM] | 0 | 0 | 0 | 0 | 0
O=C(O)CCCCCN1C(=O)/C(=C\c2cn(-c3ccccc3)nc2-c2cccs2)SC1=S | 0 | 35.5µM | 0 | 0 | 0 | 0
CCOc1ccc(/C(O)=C2/C(=O)C(=O)N(c3ccccn3)C2c2ccc(F)cc2)c(C)c1 (stereo unspecified) | 16µM | 0 | 0 | 0 | 0 | 0
CCc1ccc(CN(C)CC(=O)Nc2ccc3c(c2)CCC3)cc1 | 0 | 0 | 0 | 0 | 0 | 0
O=C(Nc1ccc(Cl)cn1)C1C(c2ccccc2)C1(Cl)Cl (stereo unspecified) | 0[15.4 µM] | 0 | -98 | 0 | 0 | 0
CCN(C(=O)CSc1nc(C)nc2sc(C)c(C)c12)c1ccc(F)cc1 | ? | 0 | 0 | 0 | 0 | 0
Cn1cccc1-c1cc(C(=O)N/N=C/c2cc(Br)ccc2O)[nH]n1 | 0 | ? | -61.5 | 0 | 0 | 0
O=C(O)CCN1C(=O)/C(=C/c2cn(-c3ccccc3)nc2-c2cccs2)SC1=S | 0 | 35.5µM | 0 | 0 | 0 | 0
CCOC(=O)c1cccc(NC(=O)CCc2nnc3ccc(N4CCN(C)CC4)nn23)c1 | 0 | 0 | 0 | 0 | 0 | 0
Oc1ccc(/C=N/Nc2ccc(C(F)(F)F)cn2)cc1 | 0 | 0 | 0 | 0 | 0 | 0
COc1ccc(CCNC(=O)CN(c2ccc(OC)c(OC)c2)S(C)(=O)=O)cc1 | 0 | 0 | 0 | 0 | 0 | 0
Cc1ccc(C(C)(C)C)cc1S(=O)(=O)Nc1cccc(C(=O)N2CCN(c3ccccn3)CC2)c1 | 0 | 39.8µM | ? | 0 | 0 | 0
O=C(Cc1ccc(S(=O)(=O)N2CCOCC2)s1)NNC(=O)c1ccccc1Cl | ? | 0 | 0 | 0 | 0 | 0
CCCNC(=O)C1CCC(Cn2c(=O)c3sccc3n(CC(=O)N3CCC(C)CC3)c2=O)CC1 (stereo unspecified) | - | - | 0 | - | 0 | -
CCCOc1ccc(NC(=O)CC2C(=O)N(CC)C(=S)N2CCCN2CCN(Cc3ccccc3)CC2)cc1 (stereo unspecified) | 0 | 0 | -65.3 | 0 | 0 | 0
CCc1ccc(-c2csc(NC(=O)Oc3ccccc3)n2)cc1 | 0[15.4 µM] | 0 | 0 | 0 | 0 | 14.1µM
CN(C)Cc1c(C(=O)N/N=C/c2cccc(OCc3ccccc3)c2)nnn1-c1nonc1N | 0 | 50µM | 0 | 0 | 0 | 0
CCO[C@@H]1OC(C(=O)N2CCCCCCC2)=C[C@H](c2ccc(C(F)(F)F)cc2)[C@H]1CCCO | - | 0 | - | 0 | 0 | 0
COc1cccc(C(=O)NCC2CCCN2S(=O)(=O)c2ccccc2)c1 (stereo unspecified) | 0[15.4 µM] | 0 | 0 | 0 | 0 | 0
COCCSc1nnc(NS(=O)(=O)c2ccccc2)s1 | 0 | 0 | 0 | 0 | 0 | 0
